Laboratory results reported in PubChem BioAssay (Tox21).
Where “and” joins values, the source holds several entries; their conditions need not be identical. Identical values can stand only once. Inconclusive results are not listed. The source holds several records for some structures; these can differ, active in one and inactive in another. Calls of active or inactive are those of the source. Unless noted, calls come from the whole dose curve; as a rule, active = well fitted curve in the direction sought with a large enough effect in the repeat runs; inconclusive = weak or mixed curves; inactive = no such curve, though single readings can be large; an effect the other way counts as inactive or inconclusive.

Tests used:
[1] = qHTS assay to identify small molecule antagonists of the thyroid receptor (TR) signaling pathway - cell viability counter screen (AID 743064); details: GH3.TRE-Luc viability, CellTiter-Fluor, 24 h; series mostly up to 70.3 µM; note: nearly all actives have a fitted effect of over 50% in size; note: potency is the fitted concentration of half-maximal effect
Summary of the method: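 Fluorescence from CellTiter-Fluor, added after 23.5 h exposure at 37 °C, reported viability of GH3.TRE-Luc cells co-treated with compound and 1 nM T3. Measured in the same wells as the luciferase TR readout.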

[2] = qHTS assay to identify small molecule antagonists of the thyroid receptor (TR) signaling pathway (AID 743065); details: GH3.TRE-Luc, T3-stimulated luciferase inhibition, 23.5 h; series mostly up to 70.3 µM; note: nearly all actives have a fitted effect of over 55% in size; note: potency is the fitted concentration of half-maximal effect
Summary of the method: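 GH3.TRE-Luc rat pituitary cells carrying two TR response elements driving luciferase were plated for 4 h, given compound plus 1 nM T3 (final), and incubated 23.5 h at 37 C. ONE-Glo luminescence measured reporter inhibition; CellTiter-Fluor fluorescence tracked cytotoxicity.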

[3] = qHTS assay to identify small molecule antagonists of the estrogen receptor alpha (ER-alpha) signaling pathway - cell viability counter screen (AID 743074; calls by dose curve;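 note: HEK293 cells carrying ER-alpha-UAS-bla reporter stimulated with 17beta-estradiol; nearly all actives have a fitted effect of over 45% in size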; note: potency is the fitted concentration of half-maximal effect); details: ERalpha-bla HEK293 viability, CellTiter-Glo luminescence, 18 h; series mostly up to 69.4 µM
[4] = qHTS assay to identify small molecule antagonists of the estrogen receptor alpha (ER-alpha) signaling pathway using the BG1 cell line - cell viability counter screen (AID 743081); details: BG1Luc4E2 viability, CellTiter-Fluor, 22 h; series mostly up to 70.3 µM;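 note: compound given together with 17beta-estradiol as the ER stimulus; nearly all actives have a fitted effect of over 45% in size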; note: potency is the fitted concentration of half-maximal effect
Aromatase (Homo sapiens) = Aromatase (Homo sapiens) (UniProt P11511); assay: qHTS assay to identify aromatase inhibitors (AID 743083); details: MCF-7 aro ERE, testosterone-driven ERE luciferase, 24 h; series mostly up to 70.3 µM; note: nearly all actives have a fitted effect of over 55% in size; note: potency is the fitted concentration of half-maximal effect
Sequence of Aromatase (Homo sapiens) (P11511 whole entry, looked up): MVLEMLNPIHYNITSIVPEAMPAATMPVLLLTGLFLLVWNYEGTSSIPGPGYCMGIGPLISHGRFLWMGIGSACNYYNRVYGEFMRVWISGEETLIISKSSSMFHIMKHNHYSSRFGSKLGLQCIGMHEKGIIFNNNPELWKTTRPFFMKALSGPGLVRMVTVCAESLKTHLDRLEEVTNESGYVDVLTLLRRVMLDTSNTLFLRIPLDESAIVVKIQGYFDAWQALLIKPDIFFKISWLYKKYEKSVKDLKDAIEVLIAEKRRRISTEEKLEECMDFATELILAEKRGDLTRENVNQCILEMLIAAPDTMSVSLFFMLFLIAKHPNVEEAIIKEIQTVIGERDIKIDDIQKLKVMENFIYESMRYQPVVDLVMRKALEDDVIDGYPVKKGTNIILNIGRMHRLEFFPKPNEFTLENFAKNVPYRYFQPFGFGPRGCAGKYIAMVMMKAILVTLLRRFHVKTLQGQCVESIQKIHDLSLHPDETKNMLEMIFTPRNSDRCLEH

[5] = qHTS assay to identify aromatase inhibitors - cell viability counter screen (AID 743084); details: MCF-7 aro ERE viability, CellTiter-Fluor, 24 h; series mostly up to 70.3 µM;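 note: cells stimulated with testosterone during compound exposure; nearly all actives have a fitted effect of over 55% in size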; note: potency is the fitted concentration of half-maximal effect
[6] = biological target: Aryl hydrocarbon receptor (Homo sapiens) (UniProt P35869); assay: qHTS assay to identify small molecule that activate the aryl hydrocarbon receptor (AhR) signaling pathway (AID 743085); details: HepG2 AhR-luc (HG2L7.5c1), luciferase, 24 h; series mostly up to 70.3 µM; note: nearly all actives have a fitted effect of over 15% in size; note: potency is the fitted concentration of half-maximal effect;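 for activation: HG2L7.5c1 human HepG2 liver cells with stably integrated DRE-driven firefly reporter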
Sequence of Aryl hydrocarbon receptor (Homo sapiens) (P35869 whole entry, looked up): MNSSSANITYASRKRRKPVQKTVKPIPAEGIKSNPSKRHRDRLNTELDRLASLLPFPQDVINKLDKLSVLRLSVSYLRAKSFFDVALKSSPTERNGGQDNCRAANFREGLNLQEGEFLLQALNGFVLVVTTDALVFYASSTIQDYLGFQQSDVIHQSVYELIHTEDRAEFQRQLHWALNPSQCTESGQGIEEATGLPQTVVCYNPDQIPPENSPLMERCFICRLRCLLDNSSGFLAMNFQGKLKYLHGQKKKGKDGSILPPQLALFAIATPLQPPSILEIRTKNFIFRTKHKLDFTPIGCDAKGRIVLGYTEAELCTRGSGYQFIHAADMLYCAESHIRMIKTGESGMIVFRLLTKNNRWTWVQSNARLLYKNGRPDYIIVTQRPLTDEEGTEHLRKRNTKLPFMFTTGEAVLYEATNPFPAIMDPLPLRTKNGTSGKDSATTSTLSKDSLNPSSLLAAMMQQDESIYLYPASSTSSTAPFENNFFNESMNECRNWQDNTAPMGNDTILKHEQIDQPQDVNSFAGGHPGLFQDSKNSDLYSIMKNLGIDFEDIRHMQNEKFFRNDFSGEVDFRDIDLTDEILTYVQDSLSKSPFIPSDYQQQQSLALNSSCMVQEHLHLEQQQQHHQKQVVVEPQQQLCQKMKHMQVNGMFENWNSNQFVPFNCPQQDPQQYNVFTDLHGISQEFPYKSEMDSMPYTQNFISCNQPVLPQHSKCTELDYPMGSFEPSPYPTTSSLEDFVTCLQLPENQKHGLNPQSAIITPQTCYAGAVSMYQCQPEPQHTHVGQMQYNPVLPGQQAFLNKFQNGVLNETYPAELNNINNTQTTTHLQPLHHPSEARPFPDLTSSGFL
Summary of the method: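 Cell line HG2L7.5c1 (human hepatoma, 20× DRE-luc). Plated, 5 h 37C, compound/DMSO added, 24 h 37C. CellTiter-Fluor 30 min 37C → fluorescence; then ONE-Glo 30 min RT → luminescence.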

[7] = qHTS assay to identify small molecule that activate the aryl hydrocarbon receptor (AhR) signaling pathway - cell viability counter screen (AID 743086); details: HepG2-AhR-luc viability, CellTiter-Fluor, 24 h; series mostly up to 70.3 µM; note: nearly all actives have a fitted effect of over 45% in size; note: potency is the fitted concentration of half-maximal effect
Summary of the method: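 HepG2-AhR-luc (HG2L7.5c1) cells, 4000/well, were preincubated 5 h at 37C, exposed to compound in qHTS format for 24 hr at 37C, then given CellTiter-Fluor for 30 min; viability was read as fluorescence in the reporter wells.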

[8] = qHTS assay to identify small molecule antagonists of the peroxisome proliferator-activated receptor gamma (PPARg) signaling pathway - cell viability counter screen (AID 743194); details: PPARg-bla HEK293H viability, CellTiter-Glo luminescence, 17 h, co-treated with 50 nM rosiglitazone; series mostly up to 62.6 µM; note: nearly all actives have a fitted effect of over 55% in size; note: potency is the fitted concentration of half-maximal effect
Summary of the method: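 PPARg-UAS-bla HEK293H cells were plated, rested 5 h at 37 C, then treated with compounds plus rosiglitazone (50 nM final) for 17 h at 37 C; viability was then read by CellTiter-Glo luminescence after 30 min at room temperature.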

[9] = qHTS assay for small molecule agonists of the antioxidant response element (ARE) signaling pathway - cell viability counter screen (AID 743203; calls by dose curve; note: nearly all actives have a fitted effect of over 55% in size; note: potency is the fitted concentration of half-maximal effect); details: ARE-bla HepG2 viability, CellTiter-Glo luminescence, 16 h; series mostly up to 73.3 µM
Summary of the method: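 HepG2 cells carrying ARE-driven beta-lactamase; 2,000 cells/well; 5 hrs plating; compound pinned from DMSO; 16 hrs 37C/5% CO2; CellTiter-Glo added; 30 min RT; luminescence.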

[10] = qHTS assay for small molecule activators of the heat shock response signaling pathway - cell viability counter screen (AID 743209); details: HSE-bla HeLa viability, CellTiter-Glo luminescence, 5 h; series mostly up to 62.6 µM; note: nearly all actives have a fitted effect of over 50% in size; note: potency is the fitted concentration of half-maximal effect
Summary of the method: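 Luminescence from CellTiter-Glo, added after the beta-lactamase FRET read, gave the viability signal. Cells were HSE-bla HeLa treated with DMSO-dissolved compounds for 5 h at 37 C following overnight plating.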

[11] = qHTS assay for small molecule activators of the heat shock response signaling pathway (AID 743210; active = well fitted activation curve with a large enough effect in the signal ratio in the repeat runs, with a control signal flat, not every such curve was filed as active; the % refers to the signal ratio; note: potency is the fitted concentration of half-maximal effect;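 for activation: HeLa cells with beta-lactamase reporter driven by heat shock elements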); details: HeLa HSE-bla reporter, beta-lactamase ratio, 5 h; series mostly up to 62.6 µM
Summary of the method: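 Reporter gene assay: HeLa cells stably bearing an HSE-bla construct, compound treatment 5 h at 37 C, LiveBLAzer substrate 2.5 h at RT, fluorescence intensity.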

[12] = test system: thyroid hormone receptor (rat, GH3 cells); assay: qHTS assay to identify small molecule agonists of the thyroid receptor (TR) signaling pathway (AID 743066; calls by dose curve); details: GH3.TRE-Luc cells, TR agonist luciferase, 24 h; series mostly up to 83.9 µM
[13] = biological target: Peroxisome proliferator-activated receptor gamma (Homo sapiens) (UniProt P37231); assay: qHTS assay to identify small molecule agonists of the peroxisome proliferator-activated receptor gamma (PPARg) signaling pathway (AID 743094; active = well fitted activation curve with a large enough effect in the signal ratio in the repeat runs, not every such curve was filed as active; the % refers to the signal ratio); details: HEK293H PPARg-UAS-bla, beta-lactamase FRET ratio, 17 h; series mostly up to 57 µM
Sequence of Peroxisome proliferator-activated receptor gamma (Homo sapiens) (P37231 whole entry, looked up): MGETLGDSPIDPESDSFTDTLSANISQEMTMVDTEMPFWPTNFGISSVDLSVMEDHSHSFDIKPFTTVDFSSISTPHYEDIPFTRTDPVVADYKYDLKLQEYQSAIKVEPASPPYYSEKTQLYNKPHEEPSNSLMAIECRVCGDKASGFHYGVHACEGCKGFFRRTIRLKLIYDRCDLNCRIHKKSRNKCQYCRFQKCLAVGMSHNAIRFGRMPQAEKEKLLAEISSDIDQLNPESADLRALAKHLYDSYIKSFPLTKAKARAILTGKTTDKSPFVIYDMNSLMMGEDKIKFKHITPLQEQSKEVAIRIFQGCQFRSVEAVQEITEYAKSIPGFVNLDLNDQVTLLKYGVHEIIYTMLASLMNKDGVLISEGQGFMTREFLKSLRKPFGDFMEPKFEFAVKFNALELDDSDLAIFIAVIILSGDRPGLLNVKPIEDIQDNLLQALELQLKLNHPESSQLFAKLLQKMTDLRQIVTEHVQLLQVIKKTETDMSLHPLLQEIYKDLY
Summary of the method: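 Beta-lactamase FRET fluorescence was the read-out after a 1 h room-temperature substrate step, following 17 h compound treatment at 37C of HEK293H cells expressing a UAS-driven bla reporter responsive to PPARg.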

[14] = biological target: Peroxisome proliferator-activated receptor gamma (Homo sapiens) (UniProt P37231); assay: qHTS assay to identify small molecule antagonists of the peroxisome proliferator-activated receptor gamma (PPARg) signaling pathway (AID 743191; calls by dose curve; note: nearly all actives have a fitted effect of over 30% in size); details: HEK293H PPARg-UAS-bla, beta-lactamase ratio, antagonist, 17 h; series mostly up to 62.6 µM
Summary of the method: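 GeneBLAzer PPARg UAS-bla HEK293H cells carrying a UAS-driven beta-lactamase reporter were plated at 3000 cells/well, preincubated 5 h at 37C, then given compound for 17 h at 37C; LiveBLAzer B/G FRET substrate was read after 1 h at room temperature.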

[15] = qHTS assay for small molecule agonists of the antioxidant response element (ARE) signaling pathway (AID 743202; active = well fitted activation curve with a large enough effect in the signal ratio in the repeat runs, not every such curve was filed as active; the % refers to the signal ratio; note: potency is the fitted concentration of half-maximal effect); details: HepG2 ARE-bla reporter, beta-lactamase FRET, 16 h; series mostly up to 73.3 µM
Summary of the method: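 Compounds delivered in DMSO to ARE-bla HepG2 cells (2,000 cells/well, pre-incubated 5 h) and left 16 h at 37 C. LiveBLAzer B/G FRET substrate then added for 2 h at RT before fluorescence reading.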

[16] = biological target: Estrogen receptor (Homo sapiens) (UniProt P03372); assay: qHTS assay to identify small molecule antagonists of the estrogen receptor alpha (ER-alpha) signaling pathway (AID 743069; active = well fitted curve in the direction sought with a large enough effect in the signal ratio in the repeat runs, not every such curve was filed as active; the % refers to the signal ratio; note: potency is the fitted concentration of half-maximal effect); details: HEK293 ER-alpha-UAS-bla, beta-lactamase ratio, antagonist mode; series mostly up to 69.4 µM
Sequence of Estrogen receptor (Homo sapiens) (P03372 whole entry, looked up): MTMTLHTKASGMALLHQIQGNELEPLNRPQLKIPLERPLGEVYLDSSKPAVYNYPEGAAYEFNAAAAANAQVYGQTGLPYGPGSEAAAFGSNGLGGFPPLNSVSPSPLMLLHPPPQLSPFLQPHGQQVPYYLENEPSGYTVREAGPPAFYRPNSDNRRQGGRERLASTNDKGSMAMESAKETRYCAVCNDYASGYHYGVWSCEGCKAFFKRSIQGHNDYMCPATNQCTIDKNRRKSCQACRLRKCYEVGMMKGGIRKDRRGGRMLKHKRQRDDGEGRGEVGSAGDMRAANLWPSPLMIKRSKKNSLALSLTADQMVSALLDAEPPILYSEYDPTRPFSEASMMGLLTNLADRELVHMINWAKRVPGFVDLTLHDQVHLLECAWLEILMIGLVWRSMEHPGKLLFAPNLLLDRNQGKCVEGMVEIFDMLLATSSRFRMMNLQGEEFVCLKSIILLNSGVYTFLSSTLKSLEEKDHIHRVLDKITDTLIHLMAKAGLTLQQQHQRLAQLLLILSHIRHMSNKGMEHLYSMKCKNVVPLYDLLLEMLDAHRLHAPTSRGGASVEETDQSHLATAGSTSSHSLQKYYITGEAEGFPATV
Summary of the method: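 Estradiol-stimulated ER-alpha-UAS-bla HEK293 cells, 18 hr compound exposure at 37C. LiveBLAzer B/G substrate, 2 hr RT, fluorescence read.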

[17] = biological target: Estrogen receptor (Homo sapiens) (UniProt P03372); assay: qHTS assay to identify small molecule agonists of the estrogen receptor alpha (ER-alpha) signaling pathway (AID 743075; calls by dose curve;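 note: HEK293 GripTite cells with ER-alpha and UAS-driven beta-lactamase reporter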); details: HEK293 ER-alpha-UAS-bla, beta-lactamase FRET ratio, 18 h; series mostly up to 70.1 µM
[18] = biological target: Estrogen receptor (Homo sapiens) (UniProt P03372); assay: qHTS assay to identify small molecule agonists of the estrogen receptor alpha (ER-alpha) signaling pathway using the BG1 cell line (AID 743079); details: BG1Luc4E2 cells, ERE-luciferase agonist, 22 h; series mostly up to 70.3 µM; note: nearly all actives have a fitted effect of over 20% in size; note: potency is the fitted concentration of half-maximal effect
[19] = qHTS assay to identify small molecule antagonists of the estrogen receptor alpha (ER-alpha) signaling pathway using the BG1 cell line (AID 743080; calls by dose curve;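 note: BG1 cells stimulated with 17beta-estradiol alongside compound; nearly all actives have a fitted effect of over 25% in size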; note: potency is the fitted concentration of half-maximal effect); details: BG1Luc4E2 ERE-luciferase antagonist mode, luminescence; series mostly up to 70.3 µM
Summary of the method: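 BG1-Luc-4E2 cells (endogenous full-length ER-alpha, stable 4×ERE-luciferase) were starved 5 days in phenol-red-free medium with 10% charcoal-stripped FBS, plated 24 h, then given compound plus 17beta-estradiol for 21.5 h at 37 C; ONE-Glo luminescence read after 30 min.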

Measured: Potency

COC(=O)[C@H]1[C@H]2C[C@@H]3c4[nH]c5cc(OC)ccc5c4CCN3C[C@H]2C[C@@H](OC(=O)c2cc(OC)c(OC)c(OC)c2)[C@@H]1OC
active: [1] 11.9 µM and 24.3 µM | [2] 11.9 µM and 21.6 µM and 39.7 µM | Aromatase (Homo sapiens) 16.8 µM and 27.3 µM and 56 µM | [6] 68.5 µM and 39.7 µM
inactive: [3] | [4] | [5] | [7] | [8] | [9] | [10] | [11]

CCC(CO)(CO)COCC(CC)(CO)CO
not listed: [3] | [16] | [17] | [18] | [19]
inactive: all other assays above

CC(C)(C)c1ccc(O)c(C(C)(C)C)c1
active: [1] 27.2 µM and 30.6 µM | [2] 30.5 µM and 24.3 µM | Aromatase (Homo sapiens) 54.3 µM and 54.5 µM | [5] 48.4 µM and 48.6 µM | [8] 48.8 µM and 38.9 µM | [9] 61.1 µM | [10] 48.8 µM and 43.6 µM
inactive: [16] | [4] | [6] | [7] | [13]
34.5 µM (active) and inactive: [3]

CCN(CC)CCOc1ccc(/C(=C(\Cl)c2ccccc2)c2ccccc2)cc1
inactive and 27.9 µM (active): [5]
inactive: [12] | [4] | [6]
active: [1] 7.5 µM and 7.86 µM | [2] 6.68 µM and 7.86 µM | [3] 39.7 µM | Aromatase (Homo sapiens) 3.35 µM and 1.4 µM | [8] 17.7 µM | [9] 15.7 µM and 29.8 µM | [10] 39.7 µM and 29.8 µM

CCC(C)(C)C(=O)O[C@H]1C[C@@H](C)C=C2C=C[C@H](C)[C@H](CC[C@@H]3C[C@@H](O)CC(=O)O3)[C@H]21
active: [10] 54.9 µM
12.7 µM (active) and inactive: [18]
not listed: [2] | [9] | [11] | [14] | [15] | [19]
inactive: all other assays above

CN(C)c1ccc2nc3ccc(=[N+](C)C)cc-3sc2c1
inactive: [12] | [16] | [3] | [13] | [8]
inactive and 54.9 µM (active): [10]
active: [1] 15 µM and 26.2 µM and 54.5 µM | [4] 18.8 µM and 23.4 µM and 54.5 µM | [5] 23.7 µM and 13.1 µM | [7] 9.44 µM and 16.6 µM and 27.3 µM | [9] 11.7 µM and 9.69 µM and 11.9 µM

COc1ccc(COC(C)=O)cc1
inactive and 54.9 µM (active): [11]
not listed: [9] | [13] | [14] | [16] | [17] | [18] | [19]
inactive: all other assays above

CNC1(C)C2CCC(C2)C1(C)C (stereo unspecified)
not listed: [6] | [14] | [16] | [17] | [18] | [19]
inactive: all other assays above

CNCCC(Oc1ccc(C(F)(F)F)cc1)c1ccccc1 (stereo unspecified)
inactive and 47.9 µM (active): [5]
active: [1] 11.9 µM and 9.56 µM | [2] 11.9 µM and 15.2 µM | Aromatase (Homo sapiens) 47.9 µM | [8] 48.4 µM | [9] 17 µM
inactive and 48.4 µM (active): [3]
inactive and 60.3 µM (active): [7]
inactive: [4] | [6]

O
inactive: [1] | [3] | [4] | Aromatase (Homo sapiens) | [5] | [6] | [7] | [8] | [15] | [9] | [10]

CCCCC(CC)COC(=O)CC(C(=O)OCC(CC)CCCC)S(=O)(=O)O (stereo unspecified)
active: [16] 21.3 µM [inhibitor] and 54.9 µM [inhibitor] | [10] 52.9 µM
inactive: [12] | [17] | [4] | Aromatase (Homo sapiens) | [5] | [6] | [7] | [13]
47.1 µM (active) and inactive: [3]
inactive and 15 µM (active): [18]

O=C(O)c1cc(Cl)cc(Cl)c1
not listed: [1] | [14]
inactive: all other assays above

CC[C@@H](N)CO
not listed: [1] | [10] | [14] | [19]
inactive: all other assays above

C#CC(C)(CC)OC(=O)c1ccccc1C(=O)O (stereo unspecified)
inactive: [14] | [8] | [15] | [10] | [11]

CCCCCCCCCCCCCC[P+](CCCC)(CCCC)CCCC
inactive: [6]
active: [1] 2.16 µM and 2.17 µM | [16] 21.9 µM [cytotoxic] | [3] 3.45 µM and 8.71 µM | [19] 6.82 µM and 4.86 µM | [4] 17.1 µM and 15.4 µM | Aromatase (Homo sapiens) 7.65 µM and 6.11 µM | [5] 17.1 µM and 19.3 µM | [7] 68.2 µM and 54.5 µM | [8] 3.45 µM and 3.47 µM | [10] 6.88 µM and 13.8 µM

NC12CC3CC(CC(C3)C1)C2
not listed: [1] | [2] | [11] | [16] | [17] | [18] | [19]
inactive: all other assays above

CC(=O)Nc1ccc(C(=O)CCl)cc1
inactive and 3.89 µM (active): [10]
inactive and 8.63 µM (active): [1]
active: [5] 7.7 µM | [8] 13.8 µM | [15] 34.6 µM
inactive: [3] | [4] | Aromatase (Homo sapiens) | [6] | [7] | [13] | [11]
